Where “and” joins values, the source holds several entries; their conditions need not be identical. Equal entries are not always repeated. The panel holds about 83,000 compounds, 20% with a hit somewhere; the sample as a whole holds those more often.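 Method: cells in 96-well plates; compound added at one concentration; 48 h incubation; percent growth measured; values under 10 scored active.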 Calls of active or inactive are those of the source.
Experiments:
Assay in all cases: NCI-60 one-dose screen, 48 h (100 = growth as untreated, 0 = no growth, -100 = all killed)
Conditions in all cases: 10 µM unless noted
[1] = test system: NCI-H23 lung
[2] = test system: NCI-H226 lung
[3] = test system: NCI-H322M lung
[4] = test system: HOP-62 NSCLC
[5] = test system: NCI-H460 lung
[6] = test system: HOP-92 NSCLC
[7] = test system: NCI-H522 lung
[8] = test system: A549/ATCC NSCLC
[9] = test system: 786-0 renal
[10] = test system: COLO 205 colon

Row | SMILES | growth [1] | growth [2] | growth [3] | growth [4] | growth [5] | growth [6] | growth [7] | growth [8] | growth [9] | growth [10]
1 | O=C(N=Nc1c(O)[nH]c2ccccc12)Nc1ccc(Br)cc1 | 101% (inactive) | 83.6% (inactive) | 70.9% (inactive) | 98.4% (inactive) | 92.1% (inactive) | 66.5% (inactive) | 72.3% (inactive) | 98.9% (inactive) | 89.6% (inactive) | 97.8% (inactive)
2 | COc1ccc(C(c2cc(OC)c(OC)c(OC)c2)n2ccnc2)cc1O (stereo not given) | 38.9% (inactive) | 68.7% (inactive) | 48.2% (inactive) | 29.5% (inactive) | 6.11% (active) | 25.8% (inactive) | 12.1% (inactive) | 12.8% (inactive) | 20% (inactive) | -9.99% (active)
3 | CCN(CC)/C([O-])=c1\cccc\c1=C1\N=C(c2ccccc2)N=C1[n+]1ccc(-c2ccccc2)cc1 | 103% (inactive) | 94.4% (inactive) | 100% (inactive) | 97.1% (inactive) | 103% (inactive) | 86.7% (inactive) | 21% (inactive) | 97.9% (inactive) | 94.2% (inactive) | 108% (inactive)
4 | CCOC(=O)C(=Cc1ccc(C#N)cc1)C(=O)OCC | 55.5% (inactive) | -36.3% (active) | 73.2% (inactive) | 104% (inactive) | 81.6% (inactive) | 58.3% (inactive) | -24.6% (active) | 53.2% (inactive) | 0.647% (active) | 4.69% (active)
5 | CC(Sc1ccccc1)C(=O)O (stereo not given) | 96% (inactive) | 99.3% (inactive) | 109% (inactive) | 83.4% (inactive) | 111% (inactive) | 97% (inactive) | 102% (inactive) | 99.3% (inactive) | 118% (inactive) | 143% (inactive)
6 | COc1ccc(C2=C(CN)C(O)NC(=NCC(=O)c3ccc4ccccc4c3)N2)cc1 (stereo not given) | 103% (inactive) | 100% (inactive) | 104% (inactive) | 98.7% (inactive) | 114% (inactive) | 113% (inactive) | 86% (inactive) | 95.5% (inactive) | 98.5% (inactive) | 87.4% (inactive)
7 | NS(=O)(=O)OCC1OC(n2cnc3cncnc32)C(O)C1O (stereo not given) | 6.16% [0.1 µM] (active) and 3.98% [0.1 µM] (active) | 16.8% [0.1 µM] (inactive) | -26.7% [0.1 µM] (active) and 12.1% [0.1 µM] (inactive) | -21.5% [0.1 µM] (active) and -12.7% [0.1 µM] (active) | 2.5% [0.1 µM] (active) and 0.409% [0.1 µM] (active) | 10.2% [0.1 µM] (inactive) and 3.58% [0.1 µM] (active) | 2.73% [0.1 µM] (active) and -11.8% [0.1 µM] (active) | 11.1% [0.1 µM] (inactive) and 13.4% [0.1 µM] (inactive) | 8.57% [0.1 µM] (active) and 11.9% [0.1 µM] (inactive) | 32.2% [0.1 µM] (inactive) and 27.1% [0.1 µM] (inactive)
8 | C=C1C(=O)O[C@H]2[C@H]1CC/C(COC(=O)NCc1ccc(Cn3c(=O)sn(CCCI)c3=O)cc1)=C\CC[C@@]1(C)O[C@@H]21 | 72.1% (inactive) | 77.9% (inactive) | 97.5% (inactive) | 96% (inactive) | 102% (inactive) | -29.3% (active) | -68.2% (active) | 95.5% (inactive) | 6.22% (active) | -45.8% (active)
9 | COc1cc(CO)cc2cc3ccccc3nc12 | 97.3% (inactive) | 79.4% (inactive) | 115% (inactive) | 95.7% (inactive) | 105% (inactive) | 103% (inactive) | 96.8% (inactive) | 104% (inactive) | 97.8% (inactive) | 107% (inactive)
10 | CCN(CC)CCOc1ccccc1C | 111% (inactive) | 116% (inactive) | 115% (inactive) | 93.8% (inactive) | 109% (inactive) | 94.6% (inactive) | 92.6% (inactive) | 98.6% (inactive) | 98.8% (inactive) | 111% (inactive)
11 | C/C=C(/C)C(=O)O[C@@H]1CC(C)(C)CC2C34OC(=O)[C@@]21CC[C@@]3(C)[C@]1(C)CCC2C(C)(C)C(=O)CC[C@]2(C)C1C[C@@H]4Cl (stereo not given in full) | 95.4% (inactive) | 86.7% (inactive) | 98.2% (inactive) | 94.5% (inactive) | 97.7% (inactive) | 74.7% (inactive) | 93% (inactive) | 91% (inactive) | 90.4% (inactive) | 98.8% (inactive)
12 | C#CCn1cnc2cnc(Nc3cccc(NC(=O)CCl)c3)nc21 | -8.25% [6.25 µM] (active) | -26% [6.25 µM] (active) | 10.4% [6.25 µM] (inactive) | 4.26% [6.25 µM] (active) | -13.4% [6.25 µM] (active) | 12.6% [6.25 µM] (inactive) | -57.1% [6.25 µM] (active) | -51.3% [6.25 µM] (active) | 2.39% [6.25 µM] (active) | -57.3% [6.25 µM] (active)
13 | CON1CCC[C@]2(C)[C@H]3CC[C@@H]4[C@H]5[C@@H](O)C(C)(C)CC[C@]5(CO)CC[C@@]4(C)[C@]3(C)CC[C@H]2C1(C)C | 102% (inactive) | 92.8% (inactive) | 109% (inactive) | 95.6% (inactive) | 102% (inactive) | 116% (inactive) | 84% (inactive) | 94.2% (inactive) | 100% (inactive) | 105% (inactive)
14 | CCOC(=O)C1=C(C)NC(=O)NC1c1c(Cl)n(-c2ccccc2)c2ccccc12 (stereo not given) | 74.7% (inactive) | 86.5% (inactive) | 80.5% (inactive) | 86.7% (inactive) | 96.1% (inactive) | 59.5% (inactive) | 66% (inactive) | 88.2% (inactive) | 83.1% (inactive) | 107% (inactive)
15 | NC1=CC(=O)c2cccnc2C1=O | -33.1% (active) | 59.2% (inactive) | 71.1% (inactive) | 14.6% (inactive) | -53.6% (active) | -31.3% (active) | -57.9% (active) | 26.6% (inactive) | 26.5% (inactive) | 76.7% (inactive)
16 | N=c1ccccn1CCO | 101% (inactive) | 107% (inactive) | 96.7% (inactive) | 110% (inactive) | 114% (inactive) | 96.5% (inactive) | 114% (inactive) | 99.3% (inactive) | 102% (inactive) | 110% (inactive)
17 | Nc1ccc(S(=O)(=O)c2ccc(N)cc2)cc1 | 99.8% (inactive) and 99.3% (inactive) | 92.2% (inactive) and 103% (inactive) | 96.7% (inactive) and 81.5% (inactive) | 107% (inactive) | 109% (inactive) and 102% (inactive) | 70.4% (inactive) and 87% (inactive) | 110% (inactive) and 94.6% (inactive) | 98.5% (inactive) | 103% (inactive) and 112% (inactive) | 115% (inactive) and 95.2% (inactive)
18 | COc1ccc(/C(C)=C(\c2ccc(OCCN3CCCCCC3)cc2)c2ccc(OC(=O)C3CCCCC3)cc2)cc1 | -74% (active) | -62.4% (active) | 5.75% (active) | -73.4% (active) | -65.6% (active) | -88.9% (active) | -67.6% (active) | -32.9% (active) | -84.2% (active) | -63% (active)
19 | COc1ccc(CCNC(=O)COc2cc3c(Nc4ccc(F)c(Cl)c4)ncnc3cc2OC)cc1OC | 92.5% (inactive) | 98.5% (inactive) | 27.3% (inactive) | 95.7% (inactive) | 95.7% (inactive) | 87.9% (inactive) | 70.2% (inactive) | 84.8% (inactive) | 89.4% (inactive) | 102% (inactive)
20 | Cc1ccc(-c2nc3nc(-c4ccccc4)nc(N4CCCNCC4)c3o2)cc1 | 19.4% (inactive) | 88.9% (inactive) | -6.9% (active) | -27.1% (active) | -57.7% (active) | -33.5% (active) | -69.6% (active) | -66.5% (active) | -97.1% (active) | -86.9% (active)
21 | COc1ccc(C(CC(=O)c2ccc3c(c2)OCO3)C(=O)O)cc1OC (stereo not given) | 104% (inactive) and 96.7% (inactive) | 110% (inactive) | 107% (inactive) and 96.1% (inactive) | 106% (inactive) and 104% (inactive) | 102% (inactive) and 112% (inactive) | 108% (inactive) and 101% (inactive) | 88.6% (inactive) and 78.1% (inactive) | 92.6% (inactive) and 98% (inactive) | 111% (inactive) and 98.6% (inactive) | 122% (inactive) and 107% (inactive)
22 | C=C[C@]1(C)C=C2CC[C@@H]3C(C)(C)C(=O)CC[C@@]3(C)[C@@H]2CC1 | 104% (inactive) | 126% (inactive) | 77% (inactive) | 105% (inactive) | 109% (inactive) | 97.7% (inactive) | 94.6% (inactive) | 101% (inactive) | 98.6% (inactive) | 116% (inactive)
23 | [Cu+].[NH-][C@H]1C[N-]C(=O)[C@H]([C@H]2CCN=C(N)N2)[N-]C(=O)/C(=C\NC(N)=O)[N-]C(=O)[C@H](CNC(=O)C[C@@H](N)CCCN)[N-]C(=O)[C@H](CO)[N-]C1=O | 105% (inactive) | 105% (inactive) | 106% (inactive) | 94.8% (inactive) | 98.4% (inactive) | -8.71% (active) | 85.6% (inactive) | 99.3% (inactive) | 102% (inactive) | 111% (inactive)
24 | O=C(NNc1ccccc1)c1ccccc1 | 98.2% (inactive) and 95.8% (inactive) | 93% (inactive) and 105% (inactive) | 66.8% (inactive) | 99.1% (inactive) and 47.3% (inactive) | 85.1% (inactive) | 102% (inactive) and 95.2% (inactive) | 48.1% (inactive) | 72.5% (inactive) and 64.1% (inactive) | 86.1% (inactive) and 64.6% (inactive) | 95% (inactive) and 65.3% (inactive)

Reference: PubChem BioAssay (NCI)
